# Where a name gives a salt, the structure may show the parent alone.
# System: Danio rerio larvae (5 dpf)
# Test: habituation (activity change first vs second 5 min of 1-s interval sound, period 17) minus DMSO control (percentage points); higher = larger habituation measure than DMSO larvae
# Details: 10 µM; exposure time: 3 h pre-incubation + 3 h imaging
# Protocol: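 Wild-type 5 dpf zebrafish larvae (n=48 per drug, 96-well plates, 28.5 °C) were exposed to Tocris FDA-approved library compounds at 10 µM (0.1% DMSO) for 3 h before and 3 h during imaging. Images were taken every 6 s during visual and acoustic stimuli, and larvae were tracked with Z-LaP Tracker. Each measure is the treated-group mean minus the DMSO control mean (n=844), in percentage points. This mapping covers compounds with 5-character plate codes.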
row,SMILES,habituation
1,COCCc1ccc(OCC(O)CNC(C)C)cc1 (configuration not stated) [Metoprolol tartrate],-3.41
2,C[C@H]1O[C@H](O[C@H]2[C@H](O)[C@@H](O)[C@@H](O[C@H]3[C@H](O)[C@@H](O)C(O)O[C@@H]3CO)O[C@@H]2CO)[C@H](O)[C@@H](O)[C@@H]1N[C@H]1C=C(CO)[C@@H](O)[C@H](O)[C@H]1O (some centres not stated) [Acarbose],1.19
3,O=C(O)C[C@H](O)C[C@H](O)/C=C/c1c(C2CC2)nc2ccccc2c1-c1ccc(F)cc1 [Pitavastatin calcium],-5.34
4,COc1cc(N)c(Cl)cc1C(=O)NC1CCN(CCCOc2ccc(F)cc2)CC1OC (configuration not stated) [Cisapride],4.4
5,Clc1ccc2nsnc2c1NC1=NCCN1 [Tizanidine hydrochloride],-2.36
6,NC(=O)OCC(COC(N)=O)c1ccccc1 [Felbamate],2.5
7,NS(=O)(=O)c1cc2c(cc1Cl)NC(C1CC3C=CC1C3)NS2(=O)=O (configuration not stated) [Cyclothiazide],1.92
8,OC(c1cc(C(F)(F)F)nc2c(C(F)(F)F)cccc12)C1CCCCN1 (configuration not stated) [Mefloquine hydrochloride],3.04
9,CC(C)(C(=O)O)c1ccc(C(O)CCCN2CCC(C(O)(c3ccccc3)c3ccccc3)CC2)cc1 (configuration not stated) [Fexofenadine hydrochloride],3.94
10,CN(C)CCc1c[nH]c2ccc(C[C@H]3COC(=O)N3)cc12 [Zolmitriptan],-0.595
11,CNCc1ccc(-c2[nH]c3cc(F)cc4c3c2CCNC4=O)cc1 [Rucaparib camsylate],5.03
12,C[C@@H]1C[C@H]2[C@@H]3CCC4=CC(=O)C=C[C@]4(C)[C@@]3(F)[C@@H](O)C[C@]2(C)[C@@]1(O)C(=O)CO [Dexamethasone],2.24
13,N#C[C@@H]1C[C@@H]2C[C@@H]2N1C(=O)[C@@H](N)C12CC3CC(CC(O)(C3)C1)C2 [Saxagliptin hydrochloride],2.76
14,CC(C)COCC(CN(Cc1ccccc1)c1ccccc1)N1CCCC1 (configuration not stated) [Bepridil hydrochloride],-5.91
15,CCCc1nn(C)c2c(=O)[nH]c(-c3cc(S(=O)(=O)N4CCN(C)CC4)ccc3OCC)nc12 [Sildenafil citrate],-2.72
16,CC[C@H]1OC(=O)[C@H](C)[C@@H](O[C@H]2C[C@@](C)(OC)[C@@H](O)[C@H](C)O2)[C@H](C)[C@@H](O[C@@H]2O[C@H](C)C[C@H](N(C)C)[C@H]2O)[C@](C)(O)C[C@@H](C)CN(C)[C@H](C)[C@@H](O)[C@]1(C)O [Azithromycin],3.26
17,CCCCCCCN(CC)CCCC(O)c1ccc(NS(C)(=O)=O)cc1 (configuration not stated) [Ibutilide hemifumarate],-0.126
18,O=c1n(CCCN2CCN(c3cccc(Cl)c3)CC2)nc2ccccn12 [Trazodone hydrochloride],-12.5
19,C#CCN[C@@H]1CCc2ccccc21 [Rasagiline mesylate],3.64

row,SMILES,habituation
1,CC(=O)Oc1cc2c(s1)CCN(C(C(=O)C1CC1)c1ccccc1F)C2 (configuration not stated) [Prasugrel],0.528
2,N#Cc1ccc2[nH]cc(CCCCN3CCN(c4ccc5oc(C(N)=O)cc5c4)CC3)c2c1 [Vilazodone hydrochloride],-2.05
3,OCCN1C[C@H](O)[C@@H](O)[C@H](O)[C@H]1CO [Miglitol],-1.71
4,COc1cc2nccc(Oc3ccc(NC(=O)C4(C(=O)Nc5ccc(F)cc5)CC4)cc3)c2cc1OC,-4.58
5,OCc1cc(C(O)CNCCCCCCOCCCCc2ccccc2)ccc1O (configuration not stated) [Salmeterol xinafoate],-0.659
6,COc1ccccc1Oc1c(NS(=O)(=O)c2ccc(C(C)(C)C)cc2)nc(-c2ncccn2)nc1OCCO [Bosentan],4.58
7,CN(C)C(=N)NC(=N)N [Metformin hydrochloride],2.17
8,CC(C)OC(=O)C(C)(C)Oc1ccc(C(=O)c2ccc(Cl)cc2)cc1 [Fenofibrate],-2.39
9,CCCC1O[C@@H]2C[C@H]3[C@@H]4CCC5=CC(=O)C=C[C@]5(C)[C@H]4[C@@H](O)C[C@]3(C)[C@]2(C(=O)CO)O1 (some centres not stated) [Budesonide],-1.55
10,CNS(=O)(=O)Cc1ccc2[nH]cc(CCN(C)C)c2c1 [Sumatriptan succinate],2.06
11,O=C1CCc2ccc(OCCCCN3CCN(c4cccc(Cl)c4Cl)CC3)cc2N1 [Aripiprazole],-7.85
12,CNC(=O)c1cc(Oc2ccc(NC(=O)Nc3ccc(Cl)c(C(F)(F)F)c3)cc2)ccn1 [Sorafenib],-9.55
13,CC(=O)Nc1ccc(O)cc1 [Acetaminophen],-1.62
14,COc1ccccc1OCC(O)CN1CCN(CC(=O)Nc2c(C)cccc2C)CC1 (configuration not stated) [Ranolazine dihydrochloride],-2.2
15,CN[C@H]1CC[C@@H](c2ccc(Cl)c(Cl)c2)c2ccccc21 [Sertraline hydrochloride],-8.76
16,Cc1cc2c(s1)Nc1ccccc1N=C2N1CCN(C)CC1 [Olanzapine],0.758
17,COc1cc([C@@H]2c3cc4c(cc3[C@@H](O[C@@H]3O[C@@H]5CO[C@@H](C)O[C@H]5[C@H](O)[C@H]3O)[C@H]3COC(=O)[C@H]23)OCO4)cc(OC)c1O [Etoposide],1.7
18,CCc1nc(N)nc(N)c1-c1ccc(Cl)cc1 [Pyrimethamine],3.38

# From the supplement of paper PMC9950053
